Measured values reported in PubChem BioAssay AID1159580 (chemical genetic matrix, 2015).
About 2,000 (36%) of roughly 5,500 compounds were called active. About 18% were inconclusive and are not listed. No stated cut-off is given here; in the data, active means normalized growth mostly below about 0.91 (no sharp cut-off); inconclusive means no clear call, values can overlap the other calls; inactive means mostly above about 0.92. Some of the results follow.

Test: chemical genetic growth profiling, strain panel (AID 1159580);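 further: tested at 20 µM; growth read once vehicle control cultures reached saturation at 30 °C; 1 = growth at the plate median or of vehicle wells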
Settings: growth OD

Measured: normalized growth

C=C1C2CC[C@@]3(C)[C@H](c4ccoc4)OC(=O)C[C@]13O[C@H]1CC(O)C(C)(C)C(CC(=O)OC)[C@@]21C (stereo not given in full)
inactive: S. cerevisiae deletion strains, locus YJL187C, strain SWE1, stronger effect = lower value 0.971 | S. cerevisiae deletion strains, locus YJR043C, strain POL32, stronger effect = lower value 1.01 | S. cerevisiae deletion strains, locus YJR066W, strain TOR1, stronger effect = lower value 0.922 | S. cerevisiae deletion strains, locus YKL009W, strain mrt4, stronger effect = lower value 1 | S. cerevisiae deletion strains, locus YKL068W, stronger effect = lower value 1.01 | S. cerevisiae deletion strains, locus YKL085W, strain MDH1 (second series), stronger effect = lower value 0.999 | S. cerevisiae deletion strains, locus YKL085W, strain MDH1, stronger effect = lower value 0.999 | S. cerevisiae deletion strains, locus YKL160W, strain elf1, stronger effect = lower value 0.984 | S. cerevisiae deletion strains, locus YKL190W, strain CNB1, stronger effect = lower value 0.987 | S. cerevisiae deletion strains, locus YKR001C, strain vps1, stronger effect = lower value 0.999 | S. cerevisiae deletion strains, locus YKR026C, strain gcn3, stronger effect = lower value 0.985 | S. cerevisiae deletion strains, locus YKR091W, strain srl3, stronger effect = lower value 0.965 | S. cerevisiae deletion strains, locus YLL001W, strain dnm1, stronger effect = lower value 0.989 | S. cerevisiae deletion strains, locus YLL026W, stronger effect = lower value 0.974 | S. cerevisiae deletion strains, locus YLL041C, strain sdh2, stronger effect = lower value 0.971 | S. cerevisiae deletion strains, locus YLR027C, strain aat2, stronger effect = lower value 0.99 | S. cerevisiae deletion strains, locus YLR039C, strain RIC1, stronger effect = lower value 0.963 | S. cerevisiae deletion strains, locus YLR058C, strain SHM2, stronger effect = lower value 1 | S. cerevisiae deletion strains, locus YLR102C, strain apc9, stronger effect = lower value 1.01 | S. cerevisiae deletion strains, locus YLR113W, strain HOG1, stronger effect = lower value 0.996 | S. cerevisiae deletion strains, locus YLR221C, strain rsa3, stronger effect = lower value 0.981 | S. cerevisiae deletion strains, locus YLR258W, strain gsy2, stronger effect = lower value 0.977 | S. cerevisiae deletion strains, locus YLR262C, strain YPT6 (second series), stronger effect = lower value 0.925 | S. cerevisiae deletion strains, locus YLR268W, strain sec22, stronger effect = lower value 1.01 | S. cerevisiae deletion strains, locus YLR320W, strain mms22, stronger effect = lower value 0.97 | S. cerevisiae deletion strains, locus YLR342W, strain FKS1 (second series), stronger effect = lower value 1.02 | S. cerevisiae deletion strains, locus YLR342W, strain FKS1, stronger effect = lower value 0.971 | S. cerevisiae deletion strains, locus YLR357W, strain rsc2, stronger effect = lower value 0.998 | S. cerevisiae deletion strains, locus YLR370C, strain arc18, stronger effect = lower value 0.981 | S. cerevisiae deletion strains, locus YLR371W, strain rom2, stronger effect = lower value 1.02 | S. cerevisiae deletion strains, locus YLR384C, strain iki3, stronger effect = lower value 0.964 | S. cerevisiae deletion strains, locus YLR418C, strain cdc73, stronger effect = lower value 0.998 | S. cerevisiae deletion strains, locus YML016C, strain PPZ1, stronger effect = lower value 1.01 | S. cerevisiae deletion strains, locus YML032C, strain rad52, stronger effect = lower value 1.03 | S. cerevisiae deletion strains, locus YML120C, strain ndi1, stronger effect = lower value 0.99 | S. cerevisiae deletion strains, locus YML124C, strain tub3, stronger effect = lower value 1.01 | S. cerevisiae deletion strains, locus YMR058W, strain fet3, stronger effect = lower value 0.97 | S. cerevisiae deletion strains, locus YMR078C, strain ctf18, stronger effect = lower value 1.01 | S. cerevisiae deletion strains, locus YMR125W, strain sto1, stronger effect = lower value 0.972 | S. cerevisiae deletion strains, locus YMR129W, stronger effect = lower value 0.989 | S. cerevisiae deletion strains, locus YMR205C, strain PFK2, stronger effect = lower value 0.962 | S. cerevisiae deletion strains, locus YMR223W, strain ubp8, stronger effect = lower value 1.01 | S. cerevisiae deletion strains, locus YMR231W, strain pep5, stronger effect = lower value 0.971 | S. cerevisiae deletion strains, locus YMR307W, strain GAS1, stronger effect = lower value 1.06 | S. cerevisiae deletion strains, locus YNL067W, strain RPL9B, stronger effect = lower value 1.01 | S. cerevisiae deletion strains, locus YNL071W, strain lat1, stronger effect = lower value 0.974 | S. cerevisiae deletion strains, locus YNL183C, strain NPR1, stronger effect = lower value 0.974 | S. cerevisiae deletion strains, locus YNL209W, strain ssb2, stronger effect = lower value 0.979 | S. cerevisiae deletion strains, locus YNL233W, strain BNI4, stronger effect = lower value 0.972 | S. cerevisiae deletion strains, locus YNL248C, strain rpa49, stronger effect = lower value 0.971 | S. cerevisiae deletion strains, locus YNL250W, strain rad50, stronger effect = lower value 1.02 | S. cerevisiae deletion strains, locus YNL271C, strain bni1, stronger effect = lower value 1.01 | S. cerevisiae deletion strains, locus YNL298W, strain CLA4, stronger effect = lower value 1.01 | S. cerevisiae deletion strains, locus YNL307C, strain MCK1, stronger effect = lower value 1.01 | S. cerevisiae deletion strains, locus YNL322C, strain KRE1 (second series), stronger effect = lower value 0.985 | S. cerevisiae deletion strains, locus YNR049C, strain mso1, stronger effect = lower value 0.969 | S. cerevisiae deletion strains, locus YNR052C, strain pop2, stronger effect = lower value 1.02 | S. cerevisiae deletion strains, locus YOL012C, strain htz1 1.88 | S. cerevisiae deletion strains, locus YOL147C, strain pex11, stronger effect = lower value 1.02 | S. cerevisiae deletion strains, locus YOR001W, strain rrp6, stronger effect = lower value 0.969 | S. cerevisiae deletion strains, locus YOR061W, strain CKA2, stronger effect = lower value 1 | S. cerevisiae deletion strains, locus YOR069W, strain VPS5, stronger effect = lower value 1.01 | S. cerevisiae deletion strains, locus YOR070C, strain gyp1, stronger effect = lower value 0.978 | S. cerevisiae deletion strains, locus YOR080W, strain dia2, stronger effect = lower value 0.979 | S. cerevisiae deletion strains, locus YOR083W, strain WHI5, stronger effect = lower value 0.981 | S. cerevisiae deletion strains, locus YOR106W, strain vam3, stronger effect = lower value 0.955 | S. cerevisiae deletion strains, locus YOR136W, strain idh2, stronger effect = lower value 1.02 | S. cerevisiae deletion strains, locus YOR144C, strain elg1, stronger effect = lower value 1.03 | S. cerevisiae deletion strains, locus YOR184W, strain ser1, stronger effect = lower value 1.01 | S. cerevisiae deletion strains, locus YOR231W, strain MKK1, stronger effect = lower value 0.991 | S. cerevisiae deletion strains, locus YOR265W, strain rbl2, stronger effect = lower value 0.986 | S. cerevisiae deletion strains, locus YOR270C, strain vph1, stronger effect = lower value 0.878 | S. cerevisiae deletion strains, locus YOR290C, strain snf2, stronger effect = lower value 0.987 | S. cerevisiae deletion strains, locus YOR316C, strain cot1, stronger effect = lower value 1.01 | S. cerevisiae deletion strains, locus YPL051W, strain arl3, stronger effect = lower value 0.975 | S. cerevisiae deletion strains, locus YPL078C, strain atp4, stronger effect = lower value 0.981 | S. cerevisiae deletion strains, locus YPL106C, strain sse1, stronger effect = lower value 0.973 | S. cerevisiae deletion strains, locus YPL240C, strain hsp82, stronger effect = lower value 0.98 | S. cerevisiae deletion strains, locus YPL256C, strain CLN2, stronger effect = lower value 0.939 | S. cerevisiae deletion strains, locus YPR119W, strain clb2, stronger effect = lower value 1.02 | S. cerevisiae deletion strains, locus YPR141C, strain kar3, stronger effect = lower value 1.02 | S. cerevisiae deletion strains, locus YPR163C, strain tif3, stronger effect = lower value 1.02 | S. cerevisiae deletion strains, locus YPR167C, strain met16, stronger effect = lower value 1.01 | S. cerevisiae deletion strains, strain wtn01, stronger effect = lower value 1.01 | S. cerevisiae strains, strain wild type, stronger effect = lower value 0.998
